Sampled rows, rich in hits. Any-hit rate of the full collection: about 1.9%.
S aureus QS inh – S. aureus quorum sensing inhibitors, primary screen, RNAIII-GFP reporter, flow cytometry | inhibition, % at 2 µM | 24,000 tested, 0.3% active | S. aureus RN6390 RNAIII-GFP reporter, AIP-induced, flow cytometry 3 h;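 active = share of bacteria positive for the green fluorescent reporter and its mean brightness both inhibited by 50% or more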;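 note: 0% = AIP-stimulated control and 100% = unstimulated bacteria without AIP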
FPR binder – human FPR ligands by binding competition, primary screen, cell-based, FPRL1 counter-screen, flow cytometry; fMet-Leu-Phe receptor (Homo sapiens), P21462; FPR-expressing cells, fluorescent ligand binding; inhibition, % (test concentration not listed); 24,000 tested, 0.74% active; AID 440, 2006;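 note: 0% = buffer wells and 100% = receptor blocker peptide wells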
Target sequence (P21462 whole entry, looked up): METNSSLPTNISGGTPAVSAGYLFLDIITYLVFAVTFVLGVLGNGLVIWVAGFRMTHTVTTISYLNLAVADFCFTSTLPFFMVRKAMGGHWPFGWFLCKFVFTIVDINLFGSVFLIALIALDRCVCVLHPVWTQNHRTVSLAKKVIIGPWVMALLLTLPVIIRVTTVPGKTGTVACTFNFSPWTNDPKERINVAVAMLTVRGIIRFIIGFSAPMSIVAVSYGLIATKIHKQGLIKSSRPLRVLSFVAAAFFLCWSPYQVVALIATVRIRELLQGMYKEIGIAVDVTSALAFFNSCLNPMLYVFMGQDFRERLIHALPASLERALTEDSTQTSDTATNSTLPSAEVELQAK
FPRL1 ligand – human FPRL1 ligands by binding competition, primary screen, cell-based, FPR counter-screen, flow cytometry. N-formyl peptide receptor 2 (Homo sapiens), P25090. AID 441, 2006. inhibition, % (no concentration beside the values). 24,000 tested, 0.3% active. FPRL1-expressing cells, fluorescent ligand binding inhibition;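 note: 0% = buffer alone and 100% = receptor blocker peptide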
Target sequence (P25090 whole entry, looked up): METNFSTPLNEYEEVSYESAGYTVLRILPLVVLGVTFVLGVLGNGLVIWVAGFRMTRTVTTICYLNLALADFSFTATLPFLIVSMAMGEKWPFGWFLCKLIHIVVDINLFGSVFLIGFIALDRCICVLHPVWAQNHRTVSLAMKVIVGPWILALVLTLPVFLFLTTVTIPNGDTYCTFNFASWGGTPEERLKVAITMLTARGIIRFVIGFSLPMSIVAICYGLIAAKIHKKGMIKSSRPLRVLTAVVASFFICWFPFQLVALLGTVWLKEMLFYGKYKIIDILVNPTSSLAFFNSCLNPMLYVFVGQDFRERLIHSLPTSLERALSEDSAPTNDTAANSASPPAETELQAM
Prostate diff – activators of LNCaP prostate cell differentiation, primary screen, flow cytometry side scatter | 4 d | side scatter shift, % at 10 µM | 24,000 tested, 0.56% active | AID 795, 2007;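 active = side scatter shift above 30%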;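 note: androgen-responsive LNCaP prostate cancer cells in charcoal-stripped serum medium; percent of cells past a gate set so DMSO wells show 10% shift; higher shift means more granular cells and more differentiation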
* = called active by the depositor; nt = no result given. Cut-off read from the data, not from the text of the source, unless noted: active = inhibition above about 30%; inconclusive = no clear call, values can overlap the other calls; inactive = below that.

SMILES | S aureus QS inh | FPR binder | FPRL1 ligand | Prostate diff
COc1ccc(Oc2ccc(/C=C/C(=O)c3ccc(O)cc3)cc2[N+](=O)[O-])cc1 | 0.2 | nt | nt | nt
O=C(Nc1ccccc1C(F)(F)F)c1cc(S(=O)(=O)N2CCOCC2)ccc1F | -5.0 | 3.9 | -8.6 | 6.0
CCN(CCCNS(=O)(=O)c1ccc2c(c1)CCN2C(C)=O)c1cccc(C)c1 | 0.3 | 2.3 | -0.3 | 10.0
Cc1ccc(C)c(/C(O)=C2\C(=O)C(=O)N(CCCn3ccnc3)C2c2ccncc2)c1 (stereo not given) | nt | 37.2* | 24.7 | nt
CC(=O)C1=C(O)C(=O)N(Cc2ccco2)C1c1ccc(F)cc1 (stereo not given) | -0.7 | -0.9 | 6.7 | 6.0
COc1ccc(C2C(C(=O)c3ccc(C)o3)=C(O)C(=O)N2c2cc(C)on2)cc1OC (stereo not given) | nt | -7.6 | -3.9 | nt
O=C(C1=C(O)C(=O)N(c2ncccn2)C1c1cccc(Cl)c1)c1ccco1 (stereo not given) | -0.5 | 17.4 | -10.6 | 22.0
Oc1ccc(-c2nc3ncccn3c2Nc2ccc3c(c2)OCCO3)cc1 | 83.1* | -1.5 | -8.6 | 1.0
CC1CCCCN1S(=O)(=O)c1ccc(C(=O)Nc2nnc(-c3ccccc3Cl)o2)cc1 (stereo not given) | 1.1 | 4.0 | 1.1 | 7.0
Cc1cc(N2C(=O)C(O)=C(C(=O)c3ccco3)C2c2cccnc2)no1 (stereo not given) | nt | 29.6 | 30.5* | nt
CC1CCN(CCNC(=O)c2ccc3c(=O)n(CCc4ccccc4)c(=O)[nH]c3c2)CC1 | 3.2 | -2.9 | -4.7 | 5.0
O=C(Nc1nnc(-c2ccccc2Cl)o1)c1ccc(S(=O)(=O)N2CCCCCC2)cc1 | -7.3 | 31.4* | -4.8 | 21.0
Cc1ccc(-c2nc(CS(=O)CC(=O)NC3CCC(C)CC3)c(C)o2)cc1 (stereo not given) | -0.8 | 2.3 | -7.6 | 16.0
CC(NC(=O)Cc1cccs1)C(c1cccs1)N1CCOCC1 (stereo not given) | 3.7 | 3.4 | 9.9 | 4.0
N=c1n(CCO)c2ccccc2n1CCOc1ccc(Cl)cc1Cl | -2.1 | -0.2 | -2.9 | 39.0*
COC(=O)C1(S(=O)(=O)c2cccc3nsnc23)CC1 | -7.5 | 32.8* | 83.5* | 14.0
C=CCN1C(=O)C2(/C(=C(\O)c3ccc4c(c3)OCCO4)C(=O)C(=O)N2CCCOC)c2ccccc21 (stereo not given) | -1.9 | 31.6* | 1.9 | 19.0
Cc1cc(C)cc(-n2cc3c(=O)n(C)c(=O)n(C)c3c2)c1 | 7.0 | 31.6* | 24.2 | 6.0
O=C(C1=C(O)C(=O)N(c2ncccn2)C1c1ccc(Cl)c(Cl)c1)c1ccco1 (stereo not given) | nt | 45.3* | 28.7 | nt
CCOC(=O)c1ccc(NC(=O)Nc2ccc3c4c(cccc24)C(=O)N3CC)cc1 | -0.5 | -17.9 | 48.0* | 29.0
COc1ccccc1N(CC(=O)Nc1cccnc1)S(C)(=O)=O | -1.0 | -1.0 | -5.1 | 8.0
CCc1ccc(N/C(SCc2cccc(F)c2)=C(/C#N)C(=O)NCc2ccco2)cc1 | 65.3* | 4.0 | -1.9 | 6.0
CCc1ccc(NC(=O)c2cc(-c3ccco3)on2)cc1 | -0.4 | -2.9 | 0.2 | 8.0
Cc1ccc(C(=O)C2=C(O)C(=O)N(Cc3ccccc3)C2c2cccnc2)o1 (stereo not given) | nt | 32.3* | -3.3 | nt
CCc1ccc(NC(=O)NCCN2CCc3ccccc3C2)cc1 | -2.9 | -0.4 | 9.7 | 34.0*
SMILES | S aureus QS inh | FPR binder | FPRL1 ligand | Prostate diff
Cc1nn(C(C)(C)C)c(OC(=O)C2CCCC2)c1S(=O)(=O)c1ccccc1 | 89.2* | 2.1 | -9.4 | 5.0
C=CCc1ccc(OCCCCCN2CCOCC2)c(OC)c1 | -0.1 | -8.9 | 1.1 | 22.0
CCCCN(CC)S(=O)(=O)N1CCC(C(=O)NCc2ccc(F)cc2)CC1 | 1.9 | 0.9 | -2.3 | 10.0
Cc1[nH]nc2c1C(c1ccccc1)C1=C(CC(C)(C)CC1=O)N2 (stereo not given) | 4.8 | 0.7 | 0.1 | 17.0
COc1cc(C2/C(=C(\O)c3ccc4c(c3)CC(C)O4)C(=O)C(=O)N2CCCn2ccnc2)ccc1O (stereo not given) | nt | 43.8* | 32.8* | nt
Cc1ccc(N2CCn3c2nc2c3c(=O)n(CCc3ccccc3)c(=O)n2C)cc1 | 1.1 | -10.9 | -9.1 | 15.0
O=C(NCc1cccnc1)C1c2ccccc2C(=O)N1C1CCCCCCC1 (stereo not given) | -0.1 | 47.6* | 12.7 | 7.0
Cc1cccc(-c2c3c(=O)n(C)c(=O)n(C)c3cn2-c2ccc(O)cc2)c1 | -0.4 | -3.6 | -1.0 | 8.0
Cc1[nH]n2c(=O)cc(-c3ccc([N+](=O)[O-])cc3)nc2c1-c1ccccc1 | nt | 69.6* | 47.3* | nt
COC(=O)c1ccccc1NC(=O)CN1CCC(n2nnc3cc(F)ccc32)CC1 | 0.4 | -2.5 | -3.1 | 30.0*
CCOC(=O)c1oc2cc(O)c(CC)cc2c(=O)c1-c1ccc2c(c1)OCCO2 | 1.6 | 2.2 | -1.8 | 8.0
O=C(C1=C(O)C(=O)N(CCOCCO)C1c1cccs1)c1cccs1 (stereo not given) | nt | 70.6* | 28.5 | nt
COc1ccc(OC)c(C2C(C(=O)c3cc4ccccc4o3)=C(O)C(=O)N2c2cc(C)on2)c1 (stereo not given) | nt | 32.6* | -2.5 | nt
CCOc1cc2[nH]c(=O)n(CCCCC(=O)NC3CCCCC3)c(=O)c2cc1OCC | 0.6 | 1.6 | 9.4 | 8.0
CCc1ccccc1N(C(=O)c1cccs1)C1C=CS(=O)(=O)C1 (stereo not given) | 2.2 | -2.1 | -2.5 | 8.0
COc1ccc(-c2c(C)oc3c(CN4CCN(CCO)CC4)c(O)ccc3c2=O)cc1OC | nt | 30.9* | 27.5 | nt
Cc1ccc(-c2noc(CCC(=O)NCCCN3CCN(c4ccc(F)cc4)CC3)n2)cc1 | -2.5 | -3.3 | 1.3 | 38.0*
CCOc1ccc(-c2cc(C(=O)NCCCN3CCN(CC)CC3)c3ccccc3n2)cc1 | -1.2 | -0.4 | 2.5 | 37.0*
CCC(=O)Nc1cccc(-c2nc3ccccc3c(=O)o2)c1 | -1.3 | 1.7 | 3.9 | 7.0
O=C(NCCN1CCc2ccccc2C1)Nc1ccc(F)cc1 | -4.7 | 0.8 | -2.3 | 7.0
COc1ccccc1C(=O)Nc1cc(-c2nn3c(C)nnc3s2)ccc1C | -1.8 | -14.4 | -2.6 | 17.0
Cc1cc(C(=O)Nc2sc3c(c2C#N)CCCC3)no1 | 0.0 | -2.1 | -3.1 | 3.0
COc1cccc(C2=NOC(C(=O)Nc3cccc(C(C)=O)c3)C2)c1OC (stereo not given) | -1.5 | -0.9 | 3.6 | 8.0
CNc1nn(-c2cccc(Cl)c2)nc1N | 4.4 | -8.6 | 90.3* | 13.0
COC(=O)c1cc(-c2ccccc2)sc1NC(=O)c1cc(C)on1 | -1.2 | -4.8 | 4.3 | 35.0*
COc1cc(C2C(C(=O)c3ccco3)=C(O)C(=O)N2c2cc(C)on2)cc(Br)c1O (stereo not given) | nt | 39.3* | 31.1* | nt
O=C(NC1(C(F)(F)F)C(=O)Nc2c1c(=O)[nH]c(=O)n2Cc1ccco1)C1CC1 (stereo not given) | -4.8 | -0.1 | 3.3 | 2.0
O=C(c1cc(C2CC2)on1)N1CCN(c2ccc(F)cc2)CC1 | -4.4 | 0.2 | -1.5 | 8.0
O=C(NCc1cccnc1)C1c2ccccc2C(=O)N1C1CCCCCC1 (stereo not given) | -8.6 | 62.5* | 25.4 | 4.0
CCCCn1c(N(CCOC(C)=O)C(C)=O)nc2ccccc21 | -2.9 | 2.9 | -1.3 | 8.0

Screening data deposited in PubChem by NMMLSC.
